Data on nine compounds can be found in PubChem BioAssay (NCATS).

The target of assay [1] is Thyroid hormone receptor beta (Homo sapiens) (UniProt P10828). Briefly: qHTS assay for small molecule agonists of thyroid hormone receptor beta signaling (AID 588545; calls by dose curve;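 note: 0% = DMSO only and 100% = 10 nM T3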). In a few lines: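 Compounds were tested as agonists in TR-UAS-bla-GripTite HEK 293 cells. After 18 hrs at 37 C, CCF4 substrate was added and fluorescence read after 2 hrs at room temperature.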
Chain of Thyroid hormone receptor beta (Homo sapiens) (P10828 whole entry, looked up): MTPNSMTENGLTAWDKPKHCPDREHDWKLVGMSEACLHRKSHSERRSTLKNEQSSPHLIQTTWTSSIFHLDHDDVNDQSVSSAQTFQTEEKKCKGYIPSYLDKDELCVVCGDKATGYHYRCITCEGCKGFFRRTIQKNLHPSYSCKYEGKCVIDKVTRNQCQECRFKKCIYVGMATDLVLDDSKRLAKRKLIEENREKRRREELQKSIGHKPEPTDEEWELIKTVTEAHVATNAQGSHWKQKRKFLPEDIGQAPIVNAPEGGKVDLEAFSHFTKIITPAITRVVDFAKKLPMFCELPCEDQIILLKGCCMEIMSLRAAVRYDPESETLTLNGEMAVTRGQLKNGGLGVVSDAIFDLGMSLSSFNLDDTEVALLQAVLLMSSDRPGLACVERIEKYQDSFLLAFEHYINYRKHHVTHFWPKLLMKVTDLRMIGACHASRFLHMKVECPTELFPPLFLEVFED
The nature of assay [2]: qHTS assay for small molecule antagonists of retinoid X receptor alpha signaling (AID 588546; active = well fitted inhibition curve with a large enough effect in the signal ratio, with a control signal flat, not every such curve was filed as active; the % refers to the signal ratio;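 note: cells stimulated with 9-cis-retinoic acid as agonist; % is set by controls: 0 for no effect and ±100 for the full control effect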). As to conditions: HEK293T RXRa-UAS-bla, beta-lactamase ratio, antagonist mode; measured here: W530 green channel, cytotoxicity proxy. In a few lines:
(§1)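 Beta-lactamase reporter inhibition, read as CCF4 fluorescence ratio (ex 405, em 460/530 nm) after 2 h at RT. HEK293T UAS-bla cells, 2500/well, were stimulated with 9-cis-RA at 500 or 100 nM final alongside test compound for 18 h at 37 C.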
(Quantitative high-throughput screening tests each substance at several concentrations.)

Assay [3] concerns the target Thyroid hormone receptor beta (Homo sapiens) (UniProt P10828). Briefly: qHTS assay for small molecule antagonists of thyroid hormone receptor beta signaling (AID 588547; active = well fitted inhibition curve with a large enough effect in the signal ratio, with a control signal flat, not every such curve was filed as active; the % refers to the signal ratio;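 note: cells stimulated with 0.4 nM T3 agonist during compound exposure; series mostly up to about 77 µM; % is set by controls: 0 for no effect and ±100 for the full control effect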). As to conditions: TR-UAS-bla HEK293, beta-lactamase ratio, antagonist mode, 18 h. The procedure, abridged: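 Inhibition of T3-driven (0.4nM final) beta-lactamase reporter activity was measured over 0.59 nM to 92 uM compound after 18 h at 37 C. The cells were GripTite HEK293 TR-UAS-bla in charcoal/dextran-stripped serum, with CCF4 ratio read-out and IC50 from Hill fits.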

Assay [4] in a line: qHTS assay for small molecule agonists of the antioxidant response element (ARE) signaling pathway (AID 651741; active = well fitted activation curve with a large enough effect in the signal ratio; the % refers to the signal ratio; note: potency is the fitted concentration of half-maximal effect; for activation: % of control where 0% means no effect). The procedure, abridged:
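Beta-lactamase reporter under ARE control in HepG2 cells, 2,000 per well, was induced by 16 h compound treatment at 37 C. Read-out was fluorescence from LiveBLAzer B/G FRET substrate after 2 h at room temperature.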

Assay [5] in a line: qHTS assay for small molecule activators of the p53 signaling pathway (AID 651743; active = well fitted activation curve with a large enough effect in the signal ratio, not every such curve was filed as active; the % refers to the signal ratio; note: series mostly up to about 92 µM; % of control where 0% means no effect). The conditions noted are these: HCT-116 p53RE-bla, beta-lactamase FRET ratio, 16 h; stronger effect = higher value. In a few lines:
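After 16 hours compound treatment at 37 C, HCT-116 cells stably expressing p53RE-driven beta-lactamase were loaded with LiveBLAzer B/G FRET substrate for 2 hours at room temperature. Fluorescence intensity served as the p53 activation read-out.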

A short description of assay [6]: qHTS assay for small molecule disruptors of the mitochondrial membrane potential - 1 hr assay (AID 651754; calls by dose curve; note: % is set by controls: 0 for no effect and ±100 for the full control effect; nearly all actives have a fitted effect of over 35% in size). The procedure, abridged: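 Loss of mitochondrial potential shifts the cationic dye from red mitochondrial aggregates to green cytoplasmic monomers. Cells (HepG2) are treated with compound for 1 hr before a 30 min dye incubation at 37C.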
Assay [7] can be described thus: qHTS assay for small molecule disruptors of the mitochondrial membrane potential - 5 hr assay (AID 651755; calls by dose curve; note: % is set by controls: 0 for no effect and ±100 for the full control effect; nearly all actives have a fitted effect of over 40% in size). The procedure, abridged:
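Membrane-potential dye readout: red aggregate (540 ex/590 em) versus green monomer (490 ex/535 em) fluorescence after 30 min dye loading, following 5 hr compound exposure at 37C of overnight-plated HepG2 cells.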

Assay [8] concerns the target Tumor necrosis factor (Homo sapiens) (UniProt P01375). Nature of the assay: qHTS assay to identify small molecules that stimulate Tumor Necrosis Factor-alpha (TNF-alpha) secretion (AID 651757; active = well fitted curve in the direction sought with a large enough effect in the signal ratio; the % refers to the signal ratio; note: 0% is about no effect). In a few lines: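 Human monocytic THP-1 cells are plated, treated with compound and held at 37 C for 17 hrs. Labeled anti-TNF-alpha antibody mixture is then added; after 3 hr at room temperature, TR-FRET signal reports secreted TNF-alpha.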

The nature of assay [9]: qHTS assay for environmental chemicals that activate the Aryl hydrocarbon Receptor (AhR) signaling pathway (AID 651777). Note: % of control where 0% means no effect; nearly all actives have a fitted effect of over 15% in size. The conditions noted are these: 1A2-DRE human hepatoma cells, luciferase, 24 h; activation: stronger effect = higher value. The procedure, abridged: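 Measured luciferase activity, read 30 min after One-Glo addition at room temperature, from human hepatoma cells bearing a dioxin response element–CYP1A2 promoter reporter and exposed to compound for 24 hr at 37 C.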

Assay [10] addresses Peroxisome proliferator-activated receptor alpha (Homo sapiens) (UniProt Q07869). Nature of the assay: qHTS assay for small molecule agonists of the peroxisome proliferator-activated receptor alpha (PPARalpha) signaling pathway (AID 651778). Note: % of control where 0% means no effect. The conditions noted are these: PathHunter PPARalpha complementation, chemiluminescence, 6 h; stronger effect = higher value. In a few lines: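 Chemiluminescence from complemented enzyme reported PPARalpha activation in cells after 6 hr of compound treatment at 37 C. The detection reagent was incubated for 60 min at room temperature, and compounds were scored as agonists.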

Assay [11] concerns the target Nuclear receptor ROR-gamma (Homo sapiens) (UniProt P51449). Nature of the assay: qHTS assay for small molecule antagonists of the retinoid-related orphan receptor gamma (ROR-gamma) signaling pathway (AID 651802). Note: nearly all actives have a fitted effect of over 60% in size. Note: potency is the fitted concentration of half-maximal effect. In a few lines: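 Steps: cells dispensed; compound or DMSO transferred by pin tool; doxycycline added to induce the ROR response element-driven luciferase; plates held 16hr at 37C; ONE-Glo added and luminescence measured.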

Assay [12] in a line: qHTS assay for small molecule agonists of the antioxidant response element (ARE) signaling pathway measured by Nrf2-dependant transcriptional activity (AID 720636; active = well fitted curve in the direction sought with a large enough effect in the repeat runs; an effect the other way counts as inactive or inconclusive;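 note: HepG2 cells with an ARE-driven luciferase reporter; % of control where 0% means no effect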). The procedure, abridged: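 In HepG2 cells engineered with an Nrf2-responsive luciferase gene, ARE induction was quantified as luminescence after 16 hr compound treatment at 37 C.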
Assay [13] can be described thus: qHTS assay for small molecule antagonists of the retinoid-related orphan receptor gamma (ROR-gamma) signaling pathway - cell viability counter screen (AID 720652; active = well fitted curve in the direction sought with a large enough effect in the repeat runs; an effect the other way counts as inactive or inconclusive;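 note: CHO reporter cells with doxycycline-induced ROR-gamma expression; series mostly up to about 92 µM; compound exposure lasted 16 hr before ATP read; % is set by controls: 0 for no effect and ±100 for the full control effect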). In a few lines: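 Steps: seed CHO cells bearing TET-inducible ROR and ROR response element-luciferase; rest 5 hr at 37 C; add compound, then doxycycline; incubate 16 hr; add CellTiter-Glo and read luminescence as ATP-based viability.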

Assay [14] is described as follows: qHTS assay for small molecule agonists of the antioxidant response element (ARE) signaling pathway measured by Nrf2-dependant transcriptional activity - cell viability counter screen (AID 720653; active = well fitted curve in the direction sought with a large enough effect in the repeat runs; an effect the other way counts as inactive or inconclusive; note: % is set by controls: 0 for no effect and ±100 for the full control effect). The conditions noted are these: ARE-bla HepG2 viability, CellTiter-Glo ATP luminescence, 16 h; stronger effect = lower value. The procedure, abridged: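 Cytotoxicity counter screen: intracellular ATP quantified by CellTiter-Glo luminescence in the same ARE-bla HepG2 plates, after 16 h compound exposure and a 2 h beta-lactamase substrate step.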

Assay [15] deals with Retinoic acid receptor RXR-alpha (Homo sapiens) (UniProt P19793). Nature of the assay: qHTS assay for small molecule antagonists of retinoid X receptor alpha signaling (AID 588546).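 Note: cells stimulated with 9-cis-retinoic acid as agonist; % is set by controls: 0 for no effect and ±100 for the full control effect.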 The conditions noted are these: HEK293T RXRa-UAS-bla, beta-lactamase ratio, antagonist mode. The procedure, abridged: as §1
Chain of Retinoic acid receptor RXR-alpha (Homo sapiens) (P19793 whole entry, looked up): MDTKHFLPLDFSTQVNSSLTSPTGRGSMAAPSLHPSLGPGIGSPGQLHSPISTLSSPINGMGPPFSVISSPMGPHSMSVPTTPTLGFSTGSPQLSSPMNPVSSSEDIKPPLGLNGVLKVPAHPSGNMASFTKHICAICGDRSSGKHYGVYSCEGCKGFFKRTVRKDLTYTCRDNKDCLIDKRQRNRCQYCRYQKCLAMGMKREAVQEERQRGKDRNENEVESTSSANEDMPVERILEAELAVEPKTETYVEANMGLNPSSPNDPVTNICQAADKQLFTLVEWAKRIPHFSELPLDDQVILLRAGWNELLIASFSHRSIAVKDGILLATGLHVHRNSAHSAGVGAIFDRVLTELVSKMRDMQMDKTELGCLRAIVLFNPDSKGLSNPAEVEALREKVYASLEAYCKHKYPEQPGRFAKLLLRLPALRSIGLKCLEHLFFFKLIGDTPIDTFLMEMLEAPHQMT
The target of assay [16] is Voltage-gated inwardly rectifying potassium channel KCNH2 (Homo sapiens) (UniProt Q12809). Briefly: qHTS Assay for Small Molecule Inhibitors of the Human hERG Channel Activity (AID 588834).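 Note: top concentration of the series differs between compounds; % is set by controls: 0 for no effect and ±100 for the full control effect; lower thallium flux fluorescence means stronger hERG block; nearly all actives have a fitted effect of over 50% in size.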 The procedure, abridged: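 Thallium-flux (FluxOR) read-out on FDSS: fluorescence read 10 s before and 2 min after stimulation buffer. hERG-BacMam-transduced U2OS cells, compound exposure about 10 min. AC50 by standard Hill equation.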
Chain of Voltage-gated inwardly rectifying potassium channel KCNH2 (Homo sapiens) (Q12809 whole entry, looked up): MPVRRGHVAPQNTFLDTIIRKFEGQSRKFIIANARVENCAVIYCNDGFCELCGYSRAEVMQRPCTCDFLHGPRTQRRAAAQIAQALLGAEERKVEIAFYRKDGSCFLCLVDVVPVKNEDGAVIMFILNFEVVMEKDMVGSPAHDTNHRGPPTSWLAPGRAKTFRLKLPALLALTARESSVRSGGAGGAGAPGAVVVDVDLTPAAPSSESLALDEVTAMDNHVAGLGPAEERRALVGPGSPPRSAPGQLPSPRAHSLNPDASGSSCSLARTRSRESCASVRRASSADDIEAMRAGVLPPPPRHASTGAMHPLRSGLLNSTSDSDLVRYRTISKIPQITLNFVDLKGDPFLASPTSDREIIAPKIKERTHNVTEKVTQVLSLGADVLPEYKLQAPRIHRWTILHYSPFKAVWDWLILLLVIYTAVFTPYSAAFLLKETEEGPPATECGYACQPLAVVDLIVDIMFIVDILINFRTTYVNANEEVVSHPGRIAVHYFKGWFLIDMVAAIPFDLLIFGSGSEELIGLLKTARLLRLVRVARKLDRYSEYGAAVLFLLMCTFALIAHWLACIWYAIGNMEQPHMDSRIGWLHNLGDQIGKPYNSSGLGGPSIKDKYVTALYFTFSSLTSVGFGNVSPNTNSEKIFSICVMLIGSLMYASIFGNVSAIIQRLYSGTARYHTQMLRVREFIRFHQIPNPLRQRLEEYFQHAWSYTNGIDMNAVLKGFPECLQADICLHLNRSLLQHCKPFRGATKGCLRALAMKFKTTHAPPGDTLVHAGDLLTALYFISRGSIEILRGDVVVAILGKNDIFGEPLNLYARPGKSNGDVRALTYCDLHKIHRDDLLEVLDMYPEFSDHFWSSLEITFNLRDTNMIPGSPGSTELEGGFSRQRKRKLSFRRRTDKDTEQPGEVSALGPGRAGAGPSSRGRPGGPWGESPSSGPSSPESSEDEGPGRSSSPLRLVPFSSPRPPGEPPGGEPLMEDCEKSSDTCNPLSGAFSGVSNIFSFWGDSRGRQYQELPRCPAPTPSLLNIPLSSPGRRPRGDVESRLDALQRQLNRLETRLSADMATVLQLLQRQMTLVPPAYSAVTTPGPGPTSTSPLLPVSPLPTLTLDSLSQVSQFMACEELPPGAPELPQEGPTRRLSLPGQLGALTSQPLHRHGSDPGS

Assay [17] can be described thus: qHTS assay to identify small molecules that stimulate interleukin-8 (IL-8) secretion (AID 651758; active = well fitted activation curve with a large enough effect in the signal ratio; the % refers to the signal ratio; note: 0% is about no effect). In a few lines: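 Secreted IL-8 measured homogeneously by TR-FRET (two labelled anti-IL-8 antibodies, 1-3 h at room temperature) after a 16 h, 37 C compound treatment of THP-1 cells at 2000 cells/well.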
The nature of assay [18]: qHTS assay for small molecule agonists of retinoid X receptor alpha signaling (AID 588544). The conditions noted are these: HEK293T RXRa-UAS-bla, beta-lactamase reporter, 18 h; 530 nm emission.
Assay [19] in a line: qHTS assay for small molecule activators of the nuclear factor-kappa B (NF-kB) signaling pathway (AID 651749; active = well fitted activation curve with a large enough effect in the signal ratio; the % refers to the signal ratio; note: series mostly up to about 77 µM; % of control where 0% means no effect). As to conditions: NF-kB-bla ME-180 cells, beta-lactamase FRET ratio, 16 h; stronger effect = higher value. The procedure, abridged: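 Activation measured after 16 hr compound treatment at 37C, 5% CO2, of 2,000 ME-180 cells/well stably expressing an NF-kB response element–driven beta-lactamase reporter, via FRET-disruption fluorescence.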

Where “and” joins values, the source holds several entries; their conditions need not be identical. Equal values may be shown once. Records with an inconclusive call do not appear. Calls of active or inactive are those of the source. Unless noted, calls come from the whole dose curve; as a rule, active = well fitted curve in the direction sought with a large enough effect; inconclusive = small, poorly fitted or top-dose-only effect, or another doubt; inactive = no such curve, though single readings can be large; an effect the other way counts as inactive or inconclusive.

Chain of Nuclear receptor ROR-gamma (Homo sapiens) (P51449 whole entry, looked up): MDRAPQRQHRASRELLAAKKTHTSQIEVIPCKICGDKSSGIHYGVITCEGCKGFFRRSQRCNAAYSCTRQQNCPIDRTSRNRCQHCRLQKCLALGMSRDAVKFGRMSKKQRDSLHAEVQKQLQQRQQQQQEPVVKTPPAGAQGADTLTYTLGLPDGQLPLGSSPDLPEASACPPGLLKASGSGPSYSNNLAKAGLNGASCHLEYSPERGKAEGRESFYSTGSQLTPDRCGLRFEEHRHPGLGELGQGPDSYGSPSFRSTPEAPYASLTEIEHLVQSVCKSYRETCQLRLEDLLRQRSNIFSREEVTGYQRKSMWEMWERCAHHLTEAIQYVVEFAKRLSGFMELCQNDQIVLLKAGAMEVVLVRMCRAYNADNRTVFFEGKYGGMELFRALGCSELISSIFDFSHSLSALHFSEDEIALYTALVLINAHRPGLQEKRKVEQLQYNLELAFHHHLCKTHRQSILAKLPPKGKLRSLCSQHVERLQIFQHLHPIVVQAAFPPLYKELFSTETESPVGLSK
Chain of Tumor necrosis factor (Homo sapiens) (P01375 whole entry, looked up): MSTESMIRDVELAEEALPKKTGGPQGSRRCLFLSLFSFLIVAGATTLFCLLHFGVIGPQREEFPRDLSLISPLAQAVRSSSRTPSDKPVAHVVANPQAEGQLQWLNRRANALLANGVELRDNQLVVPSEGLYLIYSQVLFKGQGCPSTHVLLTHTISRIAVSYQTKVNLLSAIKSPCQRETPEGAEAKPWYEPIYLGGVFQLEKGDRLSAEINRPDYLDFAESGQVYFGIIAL
Chain of Peroxisome proliferator-activated receptor alpha (Homo sapiens) (Q07869 whole entry, looked up): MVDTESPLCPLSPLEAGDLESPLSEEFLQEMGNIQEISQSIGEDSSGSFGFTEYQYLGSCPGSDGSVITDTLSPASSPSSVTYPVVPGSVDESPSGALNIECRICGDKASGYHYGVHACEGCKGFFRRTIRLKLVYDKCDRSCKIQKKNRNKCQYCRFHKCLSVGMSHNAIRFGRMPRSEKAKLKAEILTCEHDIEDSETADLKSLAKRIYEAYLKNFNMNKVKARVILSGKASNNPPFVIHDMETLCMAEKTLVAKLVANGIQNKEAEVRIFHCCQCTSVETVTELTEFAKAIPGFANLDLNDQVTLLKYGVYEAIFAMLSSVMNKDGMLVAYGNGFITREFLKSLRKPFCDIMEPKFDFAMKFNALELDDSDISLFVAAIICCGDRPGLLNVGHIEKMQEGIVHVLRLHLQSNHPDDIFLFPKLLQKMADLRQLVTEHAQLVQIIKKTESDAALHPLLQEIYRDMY

As for `COc1ccccc1[N+](=O)[O-]`, the call in assay [1] and in [12] was inactive. Also, the max response in assay [2] is -6.53% and 1.73%; in [10] it was -1.42% (inactive) and -1.21% (inactive); in [14], -18.6% (inactive) and -4.26% (inactive). Further, the activity change % (negative = inhibition) in assay [3] is -3.34% (inactive) and -9.45% (inactive). Further, the Potency entry in assay [4], in assay [6], in assay [7], in assay [8], in [11] and in [13] was “inactive” each time. In addition, the activation in [5] was -2.31% (inactive) and 1.29% (inactive); in [9], 0.316% (inactive) and 0.0004% (inactive).
For `CC(C)(c1cc(Br)c(OCC(Br)CBr)c(Br)c1)c1cc(Br)c(OCC(Br)CBr)c(Br)c1` (configuration not stated), the max response was -15.9% in [2], 2.49% (inactive) in assay [15], -5.28% (inactive) in assay [10] and -4.49% (inactive) in [14]. Moreover, the activity change % (negative = inhibition) in assay [3] is -9.17% (inactive). Further, the Potency entry in assay [16], in assay [4], in assay [8], in assay [17], in [11] and in [13] was “inactive” each time. For the same compound, the activation is 2.84% (inactive) in assay [5] and -1.38% (inactive) in assay [9]. Moreover, the call in assay [12] was inactive.
Consider `CCC(C)(C)C(=O)O`, for which the max response in [18] is -9.68%; in [2], -3.08%; in assay [15], 6.62% (inactive); in assay [10], -5.15% (inactive); in assay [14], -0.295% (inactive). Also, the call in assay [1] and in [12] was inactive. Moreover, the activity change % (negative = inhibition) in assay [3] was -3.87% (inactive). The Potency entry in assay [4], in assay [6], in assay [7], in [8], in assay [11] and in assay [13] was “inactive” in each case. Further, the activation in assay [5] is 0.0165% (inactive); in assay [19], -0.114% (inactive); in assay [9], 0.179% (inactive).
For `CCOCCO`, the max response in assay [18] is 9.04%; in assay [2] it was 1.51%; in [15], 7.78% (inactive); in [10], -5.75% (inactive); in assay [14], 10.2% (inactive). Besides, the activity change % (negative = inhibition) in assay [3] is -11.8% (inactive). The Potency entry in [16], in assay [6], in [7], in [8] and in [11] was “inactive” each time. The activation in assay [5] is -2.61% (inactive); in assay [19], -1.02% (inactive); in assay [9], -0.327% (inactive). Moreover, the result in assay [12] was inactive.
On to `O=Cc1ccc(C(=O)O)cc1`, for which the max response in assay [18] was 15.4%; in [2] it was -11.2%; in assay [15], 34.5% (inactive); in assay [10], -5.11% (inactive); in assay [14], -13.7% (inactive). The result in assay [1] and in assay [12] was inactive. Also, the activity change % (negative = inhibition) in assay [3] is 7.45% (inactive). Further, the Potency result in [16], in [6], in [8], in assay [11] and in assay [13] was “inactive” each time. Also, the activation in assay [5] was -2.17% (inactive); in assay [9], -0.237% (inactive).
Take `O=C1NC(=O)c2cc([N+](=O)[O-])ccc21`: the max response was 3.03% in assay [18], 4.85% in assay [2], 7.59% (inactive) in assay [15] and -3.3% (inactive) in assay [10]. In addition, the activity change % (negative = inhibition) in assay [3] is 2.64% (inactive). Further, the Potency result in assay [16], in assay [4], in assay [6], in [7], in [8] and in [11] was “inactive” in each case. Besides, the Potency entry in assay [13] is “inactive”. The values for the activation in [5], in assay [19] and in [9] were -2.78% (inactive), 0.0192% (inactive) and -0.349% (inactive), respectively. In [12], the call was inactive.
Turning to `C[C@@H]1CC2(OC3C[C@@]4(C)C5=CC[C@H]6C(C)(C)C(O[C@@H]7OC[C@@H](O)[C@H](O)[C@H]7O)CC[C@@]67C[C@@]57CC[C@]4(C)C31)OC(O)C1(C)OC21` (some centres not stated), the compound was classed as inactive in [1] and in [12]. Moreover, the Potency in assay [4] was 75 µM (active); in [11], 21.1 µM (active). Also, the activation in assay [5] was -4.93% (inactive); in [19], -1.92% (inactive); in assay [9], -0.875% (inactive). Moreover, the Potency result in [6], in [7], in assay [8] and in [17] was “inactive” in each case. In assay [10], the max response is 8.86% (inactive).
Turning to `O=Nc1ccc(NO)cc1`, the compound was called inactive in [1] and in [12]. The activity change % (negative = inhibition) in assay [3] is -12.9% (inactive). Moreover, in assay [16], the Potency entry is “inactive”. In addition, the Potency in [4] was 13.3 µM (active). Besides, the results for the activation in [5], in assay [19] and in assay [9] were -5.55% (inactive), -2.26% (inactive) and 6.63% (inactive), respectively. Also, the max response in assay [10] is -1.48% (inactive); in [14], 2.71% (inactive).
On to `C=CCOC(=O)CCCCCCCC`, for which the call in assay [1] and in [12] was inactive. Besides, the max response is -1.68% in [2], -5.32% (inactive) in assay [15], -0.94% (inactive) in assay [10] and 3.3% (inactive) in assay [14]. In addition, the activity change % (negative = inhibition) in assay [3] was -0.411% (inactive). The Potency result in assay [4], in assay [8], in [17], in assay [11] and in [13] was “inactive” throughout. Also, the values for the activation in [5] and in [9] were -2.19% (inactive) and -2.14% (inactive), respectively.
